# An excerpt weighted towards active compounds, which were near 12% of everything screened.
# Cav32 inh = human Cav3.2 channel inhibition, primary screen. O95180. Cav3.2-expressing cells, Fluo-4 calcium fluorescence FDSS; active compounds read low. B-score at 10 µM. 4% of 100,000 active. AID 449739;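 active = single-dose well whose peak fluorescence ratio is a statistical outlier from its plate by either plate-standardised score or position-corrected B-score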
# PLAP activator = human PLAP activation; purified PLAP enzyme, luminescent substrate read-out; active compounds read high; activation fold at 20 µM; AID 696; 1.2% of 96,000 active; in the data active = activation fold above about 2
# Target sequence (P05187 whole entry, looked up): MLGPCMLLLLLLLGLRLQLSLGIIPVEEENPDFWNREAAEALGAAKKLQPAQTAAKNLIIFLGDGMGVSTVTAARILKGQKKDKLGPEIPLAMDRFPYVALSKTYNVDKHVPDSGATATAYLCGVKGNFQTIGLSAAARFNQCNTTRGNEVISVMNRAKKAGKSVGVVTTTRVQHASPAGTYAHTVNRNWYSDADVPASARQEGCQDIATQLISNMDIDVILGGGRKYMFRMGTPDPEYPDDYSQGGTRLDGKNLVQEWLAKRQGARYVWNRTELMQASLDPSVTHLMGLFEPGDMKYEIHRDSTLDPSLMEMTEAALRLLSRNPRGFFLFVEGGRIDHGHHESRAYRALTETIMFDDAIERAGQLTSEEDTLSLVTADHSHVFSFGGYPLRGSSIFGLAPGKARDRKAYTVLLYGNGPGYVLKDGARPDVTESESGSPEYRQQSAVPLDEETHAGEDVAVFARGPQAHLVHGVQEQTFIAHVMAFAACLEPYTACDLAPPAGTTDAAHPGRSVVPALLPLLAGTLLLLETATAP
# PostGolgi ctrl = inhibits growth of the yeast control strain. inhibition, % at 10 µM. efflux-deficient yeast background strain, growth absorbance A615, 16 h. AID 738. 5% of 98,000 active
# D1 mod = allosterically modulates the human D1 dopamine receptor | HEK293 D1, CRE-luciferase, dopamine EC30 potentiation; actives deviate in either direction | 5.9% of 58,000 active | B-score at 10 µM;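 active = luminescence count or its row- and column-corrected plate score outside the 99.7% band of the plate's sample wells, on either side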
# hDAT+cocaine = modulates human dopamine transporter uptake under cocaine; 1.3% of 110,000 active; B-score at 10 µM; LLC-PK1 hDAT cells, [14C]-dopamine uptake with cocaine IC80; actives deviate in either direction;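 active = Z score or B-score, a plate-position-corrected score, falls beyond the plate's 99.7% confidence bounds, in either direction; inactive = both scores lie inside the 99.7% bounds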
# PostGolgi yeast = growth inhibition of a yeast mutant, post-Golgi transport screen; 0.9% of 98,000 active; inhibition, % at 10 µM; post-Golgi transport phenotypic cell assay; AID 739;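 note: yeast cells grown in 1536-well plates; yeast grown about 18 h at 30C before absorbance read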
# D1 mod confirm = D1 receptor (human) allosteric modulation, confirmed; shares compounds with D1 mod; HEK293 D1 CRE-luciferase, dopamine EC30 potentiation; active compounds read high; luminescence at 10 µM; 88% of 2,200 active;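 active = luminescence in either of two replicates above the same-plate mean plus 3 SD of the low-dose dopamine control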
# D1 ag no DA = D1 (human) signaling in absence of dopamine; HEK293 D1 CRE-luciferase, luminescence, no dopamine; active compounds read high; AID 646; 0.8% of 1,900 active; luminescence at 10 µM; shares compounds with D1 mod; in the data active = luminescence above about 3900
# Isoprot counter = alters isoproterenol CRE-luciferase response in HEK293 cells; calls only at 10 µM; shares compounds with D1 mod; HEK293 D1 CRE-luciferase, isoproterenol EC30 counter-screen; 63% of 2,200 active; AID 647;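 active = luminescence in either replicate above plate mean of wells with a partly effective reference agonist dose plus 3 SD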;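 note: isoproterenol raises cAMP through native beta-adrenoceptor Gs so signal bypasses D1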
# A number is an active result; – = inactive; · = no result given; + = active, no number. Cut-off read from the data, not from the text of the source, unless noted: active = inhibition above about 30%; inactive = the rest.
SMILES,Cav32 inh,PLAP activator,PostGolgi ctrl,D1 mod,hDAT+cocaine,PostGolgi yeast,D1 mod confirm,D1 ag no DA,Isoprot counter
CCOC(=O)c1ccc(NC(=O)C2CCCO2)cc1 (stereo not drawn),–,–,–,23,–,–,–,–,–
COc1ccc(NS(=O)(=O)c2cccc3cccnc23)cc1,·,·,·,–,–,·,·,·,·
CCN1CCN(CCCNC(=O)C2CCCN(c3nnc(-n4cccc4)s3)C2)CC1 (stereo not drawn),–,–,–,–,–,–,·,·,·
CN(C)/C=C/C(=O)c1ccc(Cl)cc1,–,–,–,·,–,–,·,·,·
N#CC1=C(N)n2c(s/c(=C\c3ccco3)c2=O)=C(C#N)C1c1ccco1 (stereo not drawn),–,–,–,12,–,–,14056,–,–
O=C(Nc1ncc(Cc2ccccc2)s1)C1COc2ccccc2O1 (stereo not drawn),–,–,–,·,–,–,·,·,·
O=C(O)c1cnc(-c2ccccc2)nc1Sc1ccc(Cl)cc1,–,–,–,·,–,–,·,·,·
O=c1c2ccccc2n(Cc2ccc(F)cc2)c(=O)n1C1CCCC1,·,–,–,4.87,–,–,9856,–,+
CN=C1c2ccccc2CN1c1cccc(C(=O)OC)c1,–,–,–,13,–,–,19796,–,+
COC(=O)c1ccccc1NC(=O)C1CCN(S(=O)(=O)c2cc(C)ccc2OC)CC1,–,–,–,17,–,–,16104,–,+
CCC(=O)Nc1nonc1-c1nc2ccccc2n1Cc1ccccc1,–,–,–,3.3,–,–,13704,–,+
CCn1c2ccccc2c2nc3ccccc3nc21,–,–,34,5.6,–,–,15700,·,–
Cn1c(=O)c2c3c(sc2n2c(SCC(=O)c4ccc(Cl)cc4)nnc12)COC(C)(C)C3,·,·,·,–,·,·,·,·,·
CN(C)C(=O)NC(O)C(Cl)Cl (stereo not drawn),–,–,–,·,–,–,·,·,·
CC(=O)N=c1sc2nc3ccccc3nc2n1N(C(C)=O)C(C)=O,·,–,–,2.8,–,–,8388,–,–
Cc1oc(-c2ccc(Cl)cc2)nc1CN1CCC(C(=O)NCCCN2CCOCC2)CC1,–,–,–,3.65,–,–,–,–,–
Cc1ccc(C(C)C)c(OCC(O)CN2CCOCC2)c1 (stereo not drawn),–,–,–,–,–,–,·,·,·
CCn1c(CSc2nnc(C)n2-c2ccccc2)nc2cc(S(=O)(=O)N(C)C)ccc21,–,–,–,1.8,–,–,–,–,–
COC(=O)c1c(-c2ccccc2)csc1NC(=O)c1ccco1,–,–,–,4.9,–,–,6288,–,–
CCC(C)NC(=O)CSC1=Nc2ccccc2C2=NC(c3ccccc3)C(=O)N12 (stereo not drawn),–,–,–,·,–,–,·,·,·
CCOc1ccc(Cl)cc1S(=O)(=O)N1CCCC1,–,–,–,–,–,–,·,·,·
O=C(Nc1scc(-c2ccc(F)cc2)c1C(=O)O)c1ccco1,–,–,–,–,–,–,·,·,·
O=S(=O)(c1ccc(Cl)cc1)n1nnc2ccccc21,–,–,–,·,·,–,·,·,·
CCn1c(-c2cc(Br)cc(OC)c2O)nc2cc(S(=O)(=O)N(C)C)ccc21,–,–,–,·,–,–,·,·,·
N#CCCCN1C(=O)C(O)(CC(=O)c2ccc3c(c2)OCCO3)c2ccccc21 (stereo not drawn),–,–,–,–,–,–,·,·,·
SMILES,Cav32 inh,PLAP activator,PostGolgi ctrl,D1 mod,hDAT+cocaine,PostGolgi yeast,D1 mod confirm,D1 ag no DA,Isoprot counter
CCCCC(=O)N(Cc1ccc(-c2ccccc2-c2nn[nH]n2)cc1)[C@H](C(=O)O)C(C)C,–,·,·,·,–,·,·,·,·
CCOc1c(S(=O)(=O)N2CCCC2)ccc(Cl)c1Cl,–,–,–,12,–,–,11948,–,+
Cc1ccc(S(=O)(=O)N2CCN(C(=O)CSC3CCCC3)CC2)c(C)c1,–,–,–,–,–,–,·,·,·
O=S(=O)(c1ccccc1F)N(Cc1ccco1)Cc1nnc(-c2ccccc2Br)o1,–,–,–,–,–,–,·,·,·
O=C(Nc1ccc(F)cc1)c1ccccc1F,–,–,–,·,–,–,·,·,·
Cc1ccc(-c2noc(CSc3nnc(-c4ccncc4)n3-c3ccc(C)cc3)n2)cc1,–,–,–,·,–,–,·,·,·
N#Cc1nc(-c2ccco2)oc1NCc1ccc(F)cc1,–,–,–,6.6,–,–,12560,–,+
CC(C#N)On1c(SC(C)C#N)nc2ccccc2c1=O (stereo not drawn),–,–,–,4.2,–,–,11488,·,–
Cc1ccc(Oc2ncccc2/C=N/OCc2ccc(Cl)c(Cl)c2)cc1,·,–,–,·,–,–,·,·,·
COc1ccc(N(CC(=O)NN=C2CCCCCCC2)S(=O)(=O)c2ccccc2)cc1,–,–,–,·,–,–,·,·,·
c1csc(Cc2nn3c(-c4n[nH]c5c4CCC5)nnc3s2)c1,–,2.1,–,3.4,–,–,8576,–,+
Cc1ccc(C)c(NC(=O)Cn2nnc(C(=O)NCc3cccs3)c2N)c1,–,–,–,·,–,–,·,·,·
CCOC(=O)c1ccc(CSc2nnc(C)n2N)o1,–,–,–,·,–,–,·,·,·
C=C(C)Cn1c(SCCCO)nc2c1c(=O)[nH]c(=O)n2C,–,–,–,–,–,–,·,·,·
CCOC(=O)C1=C(C)N=C2SC(CC)C(=O)N2C1c1ccc(OC(C)=O)c(OCC)c1 (stereo not drawn),·,·,·,–,·,·,·,·,·
O=C(Nc1nonc1NC(=O)C1CCCCC1)C1CCCCC1,–,–,–,17,–,–,25348,–,+
CC(C)(C)n1ncc2c(=O)n(Cc3c(F)cccc3Cl)cnc21,–,–,–,5.98,–,–,9180,–,+
COC(=O)C1=NN(C(=O)c2ccc(Cl)cc2)C(O)(c2ccccc2)C1 (stereo not drawn),–,–,–,·,–,–,·,·,·
C=CCNC(=S)NNC(=O)c1ccc(OCCC)cc1,–,·,·,·,–,·,·,·,·
COC(=O)c1ccccc1NC(=O)c1ccco1,–,–,–,4.4,–,–,11880,–,+
CCn1c2ccccc2c2nc3cc(OC)c(OC)cc3nc21,–,–,–,–,–,–,·,·,·
Clc1ccccc1-c1nnc2sc(-c3ccc(Br)o3)nn12,–,–,–,2.3,–,–,8388,–,–
COc1cc2cc(C)c(SCC(=O)N3CCOCC3)nc2cc1OC,–,–,–,5.74,–,–,10104,–,+
COc1ccc(CNc2oc(-c3ccccc3)nc2C#N)cc1,–,–,–,10,–,–,18596,–,+
C#CCNC(=O)C1=C[C@H](C(C)(C)C)C[C@H](OCCCCO)O1,–,·,·,·,–,·,·,·,·
N#Cc1nc(N2CCOCC2)nc(N2CCOCC2)n1,–,–,–,5.1,–,–,12340,–,+
Cc1nn(CCC(=O)NNC(=S)Nc2ccc(F)cc2)c(C)c1[N+](=O)[O-],–,·,·,·,–,·,·,·,·
CCS(=O)(=O)c1nc2ccccc2n1Cc1ccccc1Cl,–,–,–,16,–,–,16608,–,+
Brc1cnc(N2CCCC2)nc1N1CCOCC1,–,–,–,6,–,–,18712,–,+

# Source: PubChem BioAssay (several laboratories)
